aSyn UTR act – Activators via SNCA 5'UTR binding, MLPCN. alpha-synuclein 5'UTR reporter, activators screen. activity score, % (tested at 7.5 µM), hits read low. 300,000 tested, 7.1% active; in the data active means activity score below about -60%
Numbers without * were called inactive. These entries were drawn from the full list.

How did Cc1cnc(NC(=O)c2sc3ccccc3c2Cl)s1 do in these assays?
aSyn UTR act: 58.6

Results for COc1cc2cccc(OC)c(=O)c2c(O)c1OC ?
aSyn UTR act: -70.3*

Results for O=C(Nc1ccc2c(c1)OCCO2)c1ccco1 ?
aSyn UTR act: -68.0*

How did COc1cccc(C=O)c1OCCCOc1cccc2cccnc12 do in these assays?
aSyn UTR act: -128.6*

How did Cc1ccc(C(=O)NC(=C(Cl)Cl)S(=O)(=O)c2ccc(C)cc2)cc1 do in these assays?
aSyn UTR act: -72.2*

How did O=C(NCCOc1ccccc1)c1cncc(Br)c1 do in these assays?
aSyn UTR act: -91.6*

How did Cc1ccc(C(=O)NCc2ccc3c(c2)CCO3)cc1C do in these assays?
aSyn UTR act: -96.3*

What do the screens show for `COc1ccc(C(=O)NC2=Nc3ccccc3N=C(C)C2c2ccccc2)cc1` (stereo unspecified)?
aSyn UTR act: -227.6*

Results for CC(C)NC(=O)CSc1nc(-c2ccccc2)cs1 ?
aSyn UTR act: -159.6*

Results for COc1cccc(N=CC=C2OC(C)(C)C(C)(C)O2)c1 ?
aSyn UTR act: -98.6*

How did COc1ccc(-c2cc3nc(CCl)[nH]c(=O)c3s2)cc1 do in these assays?
aSyn UTR act: 71.2

Results for Cc1ccnc(NC(=S)NC(=O)c2cccs2)c1 ?
aSyn UTR act: -270.4*

Results for CC1CCCCN1C(=O)CSc1nnc(-c2ccco2)o1 (stereo unspecified) ?
aSyn UTR act: -135.7*

How did CCN1CCN(Cc2ccc(NC(=O)c3ccc(C)c(NC(=O)c4ccno4)c3)cc2C(F)(F)F)CC1 do in these assays?
aSyn UTR act: 67.1

What do the screens show for `Cc1ccc2c(c1)C(=O)CC(c1ccc3c(c1)OCCO3)O2` (stereo unspecified)?
aSyn UTR act: -96.3*

Results for O=C(CSc1cn(Cc2ccccc2)c2ccccc12)N1CCOCC1 ?
aSyn UTR act: -129.4*

Results for O=S(=O)(c1ccc(-c2nnc(SCc3nnc(-c4ccccc4)o3)o2)cc1)N1CCCC1 ?
aSyn UTR act: -117.1*

What do the screens show for `CC(O)CNC(=O)C1CCN(Cc2ccc(OCc3ccccc3)cc2)CC1` (stereo unspecified)?
aSyn UTR act: -126.2*

Results for COc1cc(/C=N/N2CCOCC2)ccc1OCc1ccc(Cl)cc1 ?
aSyn UTR act: -66.4*

What do the screens show for `COc1cc(-c2noc(-c3cccs3)n2)cc(OC)c1OC`?
aSyn UTR act: -94.6*

What do the screens show for `FC(F)(F)c1nnc2c(Sc3ccccc3)nc3ccccc3n12`?
aSyn UTR act: -102.7*

Results for COc1ccc(/C(C)=N/Nc2cccc(C(=O)O)c2)cc1OC ?
aSyn UTR act: -112.8*

How did Cc1ccc2oc(=O)c(/C=C(\O)c3cccs3)nc2c1 do in these assays?
aSyn UTR act: -148.0*

Results for Brc1ccc2c(c1)OCCOCCOc1cc(Br)ccc1OCCOCCOCCO2 ?
aSyn UTR act: 72.7

Results for Cc1cc(=O)[nH]c(N/N=C/c2ccccc2Cl)n1 ?
aSyn UTR act: -76.4*

What do the screens show for `CN1CCN(CC(=O)Nc2ccc(OCc3ccccc3)cc2)CC1`?
aSyn UTR act: -89.8*

Results for Cc1ccc(C(=O)c2cc3ccccc3o2)cc1[N+](=O)[O-] ?
aSyn UTR act: -119.3*

How did CCc1nonc1NC(=O)c1oc2cc(C)c(C)cc2c1C do in these assays?
aSyn UTR act: -126.8*

What do the screens show for `COc1cc(C(=O)NCC(=O)N2CCN(S(=O)(=O)c3cc(C)ccc3C)CC2)cc(OC)c1OC`?
aSyn UTR act: -75.0*

Results for COc1ccc(C(=O)Nc2ccc(N3CCCCC3)cc2)cc1Br ?
aSyn UTR act: -63.5*

What do the screens show for `O=C(NCCC1CCCCN1S(=O)(=O)c1ccc(Cl)cc1)C(=O)NCc1ccncc1` (stereo unspecified)?
aSyn UTR act: 61.8

How did O=C(Nc1ccccc1)Nc1cccc(Cl)c1Cl do in these assays?
aSyn UTR act: -237.2*

How did O=C(N/N=C/c1ccc(-n2ccnc2)cc1)c1cccs1 do in these assays?
aSyn UTR act: -77.9*

What do the screens show for `CC(C)Oc1cc(O)c2c(=O)c(-c3ccc(O)cc3)coc2c1`?
aSyn UTR act: -138.3*

How did Oc1ccc(-c2nc3ccc4ccccc4c3c3c2CCC3)cc1O do in these assays?
aSyn UTR act: -151.2*

How did COCC1CCN(C(=O)c2cc(COc3ccc(OC)c4ccccc34)on2)C1 (stereo unspecified) do in these assays?
aSyn UTR act: -183.7*

Results for CCOc1ccc2c(c1)OC(c1ccc(OC)cc1)(C(F)(F)F)NC2=O (stereo unspecified) ?
aSyn UTR act: 96.1

Results for CN1N=C2c3ccccc3CCC2C1c1ccc(F)cc1 (stereo unspecified) ?
aSyn UTR act: -109.6*

What do the screens show for `O=C(NC1CCCCC1)c1ccc(-c2cccc([N+](=O)[O-])c2)o1`?
aSyn UTR act: -126.9*

How did CCc1ccc(C(=O)COC(=O)c2n[nH]c3ccccc23)cc1 do in these assays?
aSyn UTR act: -129.3*

Results for COc1ccc(OCc2cc(C(=O)NC3CCOC(C)(C)C3)no2)c2ccccc12 (stereo unspecified) ?
aSyn UTR act: -183.3*

Results for Cc1ccc(C2NC(=O)c3c(sc(C)c3C)N2)c(O)c1 (stereo unspecified) ?
aSyn UTR act: -233.6*

How did CCOc1cc(C2NN=C(c3ccccc3)S2)ccc1OCc1ccc(F)cc1 (stereo unspecified) do in these assays?
aSyn UTR act: -128.8*

Results for [O-]/C(=C(\C(=S)Nc1cccc2ccccc12)[n+]1ccccc1)c1ccc(Cl)s1 ?
aSyn UTR act: -63.3*

Results for Cc1cccc(Nc2nc(-c3ccc(O)cc3O)cs2)n1 ?
aSyn UTR act: -125.9*

How did Cc1ccc(C(CC(=O)c2ccco2)SCCO)cc1 (stereo unspecified) do in these assays?
aSyn UTR act: -90.2*

Results for O=C(NCc1ccccn1)Nc1cccc(Cl)c1 ?
aSyn UTR act: -176.5*

Results for COc1cc(/C=N/Nc2ccc(F)cc2F)cc(OC)c1O ?
aSyn UTR act: -63.3*

Results for Cc1ccc(NC(=O)Nc2ccc(Cl)c(Cl)c2)nc1 ?
aSyn UTR act: -89.8*

How did O=[N+]([O-])c1ccc(-c2nc(=S)c3c(o2)CCCC3)cc1 do in these assays?
aSyn UTR act: -106.0*

What do the screens show for `Cc1nnc(SCC(=O)c2cc(C)n(C3CC3)c2C)s1`?
aSyn UTR act: -146.5*

Results for CN1N=C(/C=C/c2ccccc2)CCC1=O ?
aSyn UTR act: -134.3*

How did CC(/C=N/NC(=O)c1cccc(F)c1)=C\c1ccccc1 do in these assays?
aSyn UTR act: -254.5*

What do the screens show for `Cc1ccc(-c2csc3nc4c5ccccc5c(NCCCN(C)C)nn4c(=O)c23)cc1`?
aSyn UTR act: 115.6

What do the screens show for `CCc1nnc(NC(=O)CSc2nc3c(cc2C#N)CCCC3)s1`?
aSyn UTR act: -90.7*

What do the screens show for `O=C(Nc1nnc(C2CCCCC2)s1)c1ccc(Br)s1`?
aSyn UTR act: -219.0*
